PINK1 expr mod – modulators of PINK1 expression; PINK1 immunofluorescence, high-content cytometry, 24 h; actives 0.2% (n = 410,000); Potency, µM (top dose mostly 76.6 µM), inactives show top-dose activation (PINK1 increase), hits mostly activators; AID 624263; active = well fitted activation curve with a large enough effect; inconclusive = small, poorly fitted or top-dose-only effect; cell line not stated here; note: % of control where 0% means no effect; nearly all actives have a fitted effect of over 65% in size
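Decision-based qHTS: stable cells, 24 h exposure to five compound concentrations, CCCP as control. Fixed cells stained for PINK1 plus nuclear, mitochondrial and cell markers, cytometer read.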
KB-3-1 tox – KB-3-1 parental cell cytotoxicity. actives 1.4% (n = 400,000). KB-3-1 viability, CellTiter-Glo ATP luminescence, 72 h. Potency, µM (doses to about 46.1 µM), most hits filed as cytotoxic. AID 1347075; note: % is set by controls: 0 for no effect and ±100 for the full control effect; nearly all actives have a fitted effect of over 60% in size
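Parental KB-3-1 adenocarcinoma cells in phenol-red-free DMEM with 10% FBS were pin-treated with compounds at several concentrations, incubated 72 h at 37 °C, and viability read by CellTiter-Glo luminescence; concentration-effect curves were fitted after normalization.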
SW480 rereplic – inducers of DNA re-replication in SW480 colon cancer cells | SW480 DNA re-replication, Hoechst DNA content imaging, 48 h | Potency, µM (highest dose often 46.1 µM), without a hit: top-dose re-replication activation, hits mostly activators | actives 1.8% (n = 340,000); note: % of control where 0% means no effect; nearly all actives have a fitted effect of over 55% in size
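Compounds, transferred as 23 nL by pin tool, were incubated with cells for 48 hr; DNA content per nucleus was then quantified by Hoechst staining and fluorescence plate imaging.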
PTAP TSG101 blk – blocks PTAP/TSG101 interaction to inhibit HIV-1 budding | Fluorescence polarization, FITC-PTAP peptide / Tsg101 binding | Potency, µM (doses to about 115 µM), for the others: top-dose activity change, negative = inhibition, most hits filed as inhibitors | 340,000 tested, under 10 active | AID 493005; active = well fitted inhibition curve with a large enough effect in the main read-out, with a control signal flat, not every such curve was filed as active; inconclusive = small, poorly fitted or top-dose-only effect, or effect the other way, or a change in a side signal; inactive = no such curve, though single readings can be large or run the other way; note: % of control where 0% means no effect
Target sequence (Q99816 whole entry, looked up): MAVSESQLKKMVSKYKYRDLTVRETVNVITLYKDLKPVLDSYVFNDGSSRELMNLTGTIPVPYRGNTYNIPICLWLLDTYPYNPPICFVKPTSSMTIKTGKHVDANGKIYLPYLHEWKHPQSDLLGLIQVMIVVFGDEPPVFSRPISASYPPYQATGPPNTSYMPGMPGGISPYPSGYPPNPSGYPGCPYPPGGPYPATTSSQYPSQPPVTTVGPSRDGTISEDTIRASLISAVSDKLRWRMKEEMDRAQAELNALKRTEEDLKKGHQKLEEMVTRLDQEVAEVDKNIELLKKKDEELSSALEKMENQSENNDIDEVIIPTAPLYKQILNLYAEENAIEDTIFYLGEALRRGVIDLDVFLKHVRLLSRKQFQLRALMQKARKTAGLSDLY
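Fluorescence anisotropy tracks displacement of a FITC-tagged PTAP peptide (50 nM) from the Tsg101 binding domain (10 uM), following a 20 min room-temperature incubation at pH 7.5.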
MCF10A rerep – DNA re-replication induction in MCF 10a cells | MCF 10A DNA re-replication, Hoechst nuclear intensity, 48 h | Potency, µM (titrated, usually from 46.1 µM), for the others: top-dose activity, positive = re-replication, most hits filed as activators | actives 2.9% (n = 350,000) | AID 624296; note: % of control where 0% means no effect; nearly all actives have a fitted effect of over 50% in size
KB-V1 MDR tox – kills drug-selected multidrug resistant KB-V1 cells | actives 3.4% (n = 400,000) | Potency, µM (series often up to 46.1 µM), most hits filed as cytotoxic | KB-V1 MDR cells viability, CellTiter-Glo, 72 h | AID 1347076; note: % is set by controls: 0 for no effect and ±100 for the full control effect; nearly all actives have a fitted effect of over 60% in size
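Compound-treated KB-V1 multidrug-resistant cells, 72 h, 37 degrees C; viability by CellTiter-Glo. Fitted qHTS curves give the values.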
Starred values were filed as active, the others as inactive; i = inactive; ? = inconclusive; nt = no result shown; ! = a repeat was not active; [ ] = remark or other dose. Hits are enriched below; roughly 6.8% of the tested compounds scored in any of these assays. Unless noted, calls come from the whole dose curve; as a rule, active = well fitted curve in the direction sought with a large enough effect; inconclusive = small, poorly fitted or top-dose-only effect, or another doubt; inactive = no such curve, though single readings can be large; an effect the other way counts as inactive or inconclusive. Potency is the fitted concentration of half-maximal effect.

SMILES | PINK1 expr mod | KB-3-1 tox | SW480 rereplic | PTAP TSG101 blk | MCF10A rerep | KB-V1 MDR tox
CC(=NNC(=O)c1ccncc1)c1ccccc1O | -1% | ? | 0.58µM* | -3% | 18µM* | i
O=C(CN1C(=O)/C(=C\c2ccc(F)cc2)Oc2ccccc21)N1CCN(c2ccccn2)CC1 | 9% | i | -3% | -2% | 0% | 7.3µM*
O=[N+]([O-])c1cccc(/C=N\N=C2c3ccccc3-c3ccccc32)c1O | 27% | ? | 141% | 2% | -36% | 18µM*
CC(C)c1nn2c(=O)cc(COC(=O)c3cccs3)nc2s1 | 1% | i | nt | nt | nt | i
COc1ccccc1N1CCN(C(=O)c2cccc(S(=O)(=O)N3c4ccccc4CC3C)c2)CC1 (stereo not given) | 1% | i | 21% | -8% | ? | 3.7µM*
Cc1cc(NS(=O)(=O)c2ccc3nc(-c4ccccc4)[nH]c3c2)ccc1Br | 6% | ? | nt | nt | nt | i
CCCC(=O)NC(c1ccc(N(C)C)cc1)c1ccc2cccnc2c1O (stereo not given) | 0% | ? | ? | -5% | ? | i
CCCCn1c(/C=N/Nc2nc3ccccc3[nH]2)nc2ccccc21 | 16% | ? | 8.2µM* | 5% | ? | i
CC(=O)Nc1ccc(C(=O)Nc2ccc(S(=O)(=O)NCC3CCCO3)cc2)cc1 (stereo not given) | 1%[38.3 µM] | i | 2% | -3% | 9% | i
CC(C)=CCOc1ccc2ccc(=O)oc2c1 | 0% | i | -2% | 2% | -8% | i
C#C[C@]1(O)CC[C@H]2[C@@H]3CCc4cc(OC5CCCC5)ccc4[C@H]3CC[C@@]21C | 0% | ? | ? | 0% | 13µM*! | i
Cc1ccc(S(=O)(=O)c2nc(-c3cccs3)oc2SCC(=O)Nc2cc(C)cc(C)c2)cc1 | 4% | nt | nt | nt | nt | nt
COCCNC(=O)c1sc2nc(-c3ccccc3)cn2c1C | -1% | i | -8% | 0% | -11% | 13µM*
CN(C)S(=O)(=O)c1cccc(COC(=O)c2cc([N+](=O)[O-])ccc2N2CCOCC2)c1 | -2% | i | ? | -3% | ? | ?
O=c1[nH]c(=O)n(Cc2ccco2)c2c1C(C(F)(F)F)(C(F)(F)F)N=C(CCC1CCCCC1)N2 | nt | i | 3% | -1% | 2% | i
CCOC(=O)Cn1c(=O)n(C2CCCCC2)c2nc(-c3ccc(OCC)cc3)nc(C(N)=O)c21 | 2% | 18µM* | nt | nt | nt | ?
O=C(CCSc1ccc(Cl)c(Cl)c1)NC12CC3CC(CC(C3)C1)C2 | -4%[38.3 µM] | ? | ? | -1% | 18µM* | ?
COc1ccc(NC(=O)C2CCCN(S(=O)(=O)c3cccc4nonc34)C2)cc1 (stereo not given) | -1%[38.3 µM] | i | ? | -3% | 15µM* | ?
COC(=O)C1CCN(c2nc(CN(C)C3CCOC3)nc3cc(OC)c(OC)cc23)CC1 (stereo not given) | 2% | nt | nt | nt | nt | nt
CC1CN(C(=O)CCC(=O)NCc2ccc(F)cc2)c2cc(Cl)ccc2O1 (stereo not given) | 1% | i | nt | nt | nt | i
CC(=O)c1c(N2CCN(c3ccccc3)CC2)nc(=S)n(-c2ccccc2)c1C | 0% | i | 13% | -6% | 21µM* | i
CCOc1ccccc1CNC(=O)Cn1nc(C)c2nn(-c3ccc(Cl)cc3)c(C)c2c1=O | 1% | nt | nt | nt | nt | nt
CCOC(=O)N1CCN(C(=O)c2ccc3nc(-c4ccccc4)c(-c4ccccc4)nc3c2)CC1 | -2% | i | 0% | -15% | 15% | i
